This is an account of results in PubChem BioAssay (NCI).

What all share (test): NCI-60 one-dose screen, 48 h (100 = growth as untreated, 0 = no growth, -100 = all killed)
Holding throughout (details): 10 µM unless noted

Test [1] relates to NCI-H23 lung.
Test [2] deals with NCI-H226 lung.
The test system of test [3] is HOP-62 NSCLC.
For test [4], the system named is NCI-H460 lung.
The test system of test [5] is HOP-92 NSCLC.
Test [6] concerns NCI-H522 lung.
Test [7] deals with A549/ATCC NSCLC.
Test [8] relates to 786-0 renal.
Test [9] has as its system DU-145 prostate.
In test [10] the test system is K-562 leukemia.
For test [11], the system named is MALME-3M melanoma.
For test [12], the system named is MDA-MB-231 breast.
The subject of test [13] is RXF 393 renal.
Test [14] relates to SF-268 CNS.
In test [15] the test system is SF-295 CNS.
In test [16] the test system is SF-539 CNS.
Test [17] relates to UACC-257 melanoma.
The subject of test [18] is M14 melanoma.
Test [19] relates to COLO 205 colon.

Compounds without any hit were thinned out: in the full panel of roughly 83,000, 20% have a hit.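 Each cell line was grown in a 96-well plate and treated with one concentration of compound for 48 hours. Values below 10 were considered active.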 Values without a mark were called inactive. Active and inactive are the calls of the source.

For the compound `COc1cc(C(=O)/C=C/c2c(-c3cccs3)nc3ccccn23)cc(OC)c1OC`, the growth in test [1] is 14.1%; in [2], 24.8%; in test [3], 16.3%; in test [4], -48.1% (active); in test [5], -1.12% (active); in test [6], 1.24% (active). Besides, the growth in test [7] was 13.7%; in test [8] it was 0.465% (active); in [9] it was 3.29% (active); in [10], 25.7%; in test [11] it was 33.9%; in test [12], 24.7%. In addition, the growth was 2.35% (active) in test [13]; 21% in [14]; -29.7% (active) in test [15]; -27% (active) in [16]; 29.9% in test [17]; 11.7% in [18].
In the case of `COc1ccc(-c2cc(-c3cc(OC)c(OC)c(OC)c3)c(C#N)c(=O)n2CCCCCC(=O)NO)cc1`, the growth is 97.3% in test [1]; 92.2% in [2]; 102% in test [3]; 96.6% in [4]; 88.5% in [5]; 89.5% in test [6]. Further, the growth in test [7] was 87.2%; in test [8], 101%; in test [19], 120%; in [9], 92.5%; in [10], 83%; in [11] it was 97.8%. Moreover, the growth in test [12] was 75.9%; in test [13] it was 92.9%; in test [14] it was 91.6%; in test [15], 91.2%; in test [16] it was 90.4%; in test [17] it was 99.6%. For the same compound, in test [18], the growth was 99.5%.
In the case of `CCOC(=O)c1c(-c2ccccc2)n2c(=O)cc(C)c3c(O)c(O)cc1c32`, the growth in test [1] is 66.2%; in test [2] it was 84.6%; in test [3] it was 39.4%; in [4] it was 20.3%; in [5], 47%; in test [6], 66.2%. Moreover, the growth in [7] is 43.1%; in test [8] it was 62.7%; in test [19] it was 86.9%; in test [9] it was 76.9%; in [10], 53.4%; in test [11], 64.7%. Further, the growth in test [12] is 76.3%; in [13], 76.3%; in test [14], 52.2%; in test [15], 59.9%; in test [16], 75.7%; in test [17], 69.7%. Besides, the growth in [18] is 66.2%.
With `O=C1NC(=Nc2ccc(O)cc2)S/C1=C\c1cccs1`, the growth in [1] was 47.4%; in [2], 57.4%; in [3], 46.7%; in test [4] it was 3.62% (active); in test [5] it was -7.99% (active); in [6], 15.5%. For the same compound, the growth in [7] is 35.4%; in test [8] it was 20.2%; in test [19], 105%; in [9], 44.6%; in test [10], 14.7%; in [11], 68.8%. Besides, the growth in [12] was 57.9%; in test [13] it was 41.2%; in [14] it was 50%; in test [15], 34.8%; in test [16] it was 16.7%; in [17], 70.5%. Moreover, the growth in [18] was 34.8%.
As to `COc1cc(-c2nc(NC(C)=O)sc2-c2ccnc(NCCNS(=O)(=O)c3ccccc3)n2)ccc1Cl`, the growth in test [1] was 63.4%; in test [2] it was 57.1%; in test [3], 34.2%; in test [4], 11.8%; in test [5], 25.3%; in test [6], 9.14% (active). The growth in test [7] is 25.6%; in test [8], 34.7%; in test [19], 2.47% (active); in test [9] it was 53.4%; in [10], 13.8%; in test [11] it was 27.9%. For the same compound, the growth in test [12] is 35.1%; in test [13], 36.7%; in test [14], 38.4%; in [15] it was 10.9%; in test [16], 8.69% (active); in [17] it was 47.1%. The growth in test [18] is -20.4% (active).
Regarding `CCOC(=O)c1c(NC(=O)CSc2n[nH]c3nc4ccccc4n23)sc(CC)c1C`, the growth in [1] was 98.6%; in [2] it was 86.7%; in test [3], 108%; in [4] it was 106%; in [5], 63.6%; in test [6], 87%. In addition, the growth was 102% in test [7]; 98.4% in test [8]; 114% in test [19]; 112% in test [9]; 117% in test [10]; 138% in test [11]. In addition, the growth in test [12] is 90.3%; in [13] it was 96.1%; in test [14], 108%; in test [15] it was 91%; in test [16] it was 111%; in test [17], 113%. In test [18], the growth was 116%.
On to `C/C(=N\Nc1nc(C)cs1)c1cc2ccccc2o1`, for which the growth is 86.9% in [1]; 76.7% in test [2]; 63.6% in test [3]; 95.6% in [4]; 87.3% in test [5]; 66.3% in test [6]. Besides, the growth in test [7] is 88%; in test [8], 104%; in [19], 110%; in test [9], 107%; in test [10], 78.4%; in test [11], 93.8%. For the same compound, the growth in test [12] was 79.9%; in [13], 120%; in [14], 97.9%; in test [15], 94.7%; in test [16] it was 94.8%; in test [17] it was 102%. For the same compound, the growth in [18] is 95.4%.
For `CNCc1cccc2c1OCCOCCN(C)C(=O)CN(C)S(=O)(=O)c1ccc(cc1)-c1cnc(N)c(n1)C(=O)N2`, the growth in test [1] was 6.92% (active); in test [2], -33.3% (active); in test [3], -6.9% (active); in [4], -40.9% (active); in test [5], 46.5%; in test [6] it was 23.5%. Further, the growth in test [7] was 11.9%; in [8], -40.3% (active); in [9] it was 7.84% (active); in test [10], -39.5% (active); in [11], -85.3% (active); in test [12], 67.6%. Moreover, the growth is -0.929% (active) in test [13]; 28.3% in test [14]; 36.1% in [15]; -50.7% (active) in [16]; 41.6% in test [17]; 2.41% (active) in test [18].
